This is a sample that favours compounds with a hit; in the whole collection about 3.7% have one here.
HTT promoter inh: inhibitors of huntingtin promoter activity | Potency, µM (titrated, usually from 57.5 µM), without a hit: at the highest dose activity change, negative = inhibition, hits mostly inhibitors | HEK293 HTT promoter firefly luciferase reporter, 24 h | 48,000 compounds, 0.93% hits; note: potency is the fitted concentration of half-maximal effect; nearly all actives have a fitted effect of over 50% in size
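HEK293 Fluc reporter, 2,500 cells/well, 24 h pre-culture; cpds up to 57.5 uM final, 24 h 37 degrees C; Dual-Glo, 10 min RT; normalized vehicle = 0%, zero RLU = -100%.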
HTT-AS promoter: activators of huntingtin-antisense promoter activity; HEK293 HTT-AS promoter firefly luciferase reporter, 24 h; response scale: percent change from vehicle, -100% = no light; Potency, µM (highest dose often 57.5 µM), inactives show top-dose activity change, positive = activation, most hits filed as activators; 48,000 compounds, 0.24% hits; AID 1508624; note: potency is the fitted concentration of half-maximal effect; nearly all actives have a fitted effect of over 55% in size
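Quantitative HTS used concentration series of up to 57.5 uM final on HEK293 luciferase reporter cells, 24 h at 37 degrees C. Readout was Dual-Glo firefly luminescence.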
GPR32 ag: agonists of human resolvin D1 receptor DRV1 (GPR32); O75388; CHO-K1 GPR32 beta-arrestin PathHunter luminescence, 90 min; zero percent set by DMSO-only wells; activation, % at 76.9 µM; 48,000 compounds, 2.5% hits; AID 1346428;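 active = activation of at least 60% and not above a set upper limit, about 1 call in 100 departs from these limits; inconclusive = activation of 40% to 60%, or above that upper limit; inactive = activation under 40%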; note: 0% is about no effect
Target sequence (O75388 whole entry, looked up): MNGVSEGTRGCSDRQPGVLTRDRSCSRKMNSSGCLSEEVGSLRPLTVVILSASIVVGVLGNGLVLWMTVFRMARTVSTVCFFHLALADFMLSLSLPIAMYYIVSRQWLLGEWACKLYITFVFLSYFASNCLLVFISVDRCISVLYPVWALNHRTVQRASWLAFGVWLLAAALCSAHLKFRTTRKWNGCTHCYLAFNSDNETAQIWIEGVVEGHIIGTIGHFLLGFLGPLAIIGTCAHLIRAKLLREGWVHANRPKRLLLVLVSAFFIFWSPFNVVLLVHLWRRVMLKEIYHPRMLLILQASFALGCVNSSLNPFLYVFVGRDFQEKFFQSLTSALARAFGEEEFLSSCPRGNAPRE
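Agonism was scored as beta-arrestin recruitment to ProLink-fused GPR32 in stably transfected CHO-K1 cells, giving a chemiluminescent beta-Gal signal; compounds were incubated 90 min at 37 °C.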
* marks the source's active call; other numbers are inactive results; ? = inconclusive; . = not tested or not shown; ! = not confirmed by another sample; [ ] = remark or other dose. Unless noted, calls come from the whole dose curve; as a rule, active = well fitted curve in the direction sought with a large enough effect; inconclusive = small, poorly fitted or top-dose-only effect, or another doubt; inactive = no such curve, though single readings can be large; an effect the other way counts as inactive or inconclusive.

SMILES | HTT promoter inh | HTT-AS promoter | GPR32 ag
O=C(Nc1ccc(Cl)c(Cl)c1)N1CCC(c2ccccc2)C1 (stereo unspecified) | 49.9% | ? | 20.4
COc1ccc(CC(=O)NCC(c2cccs2)S(=O)(=O)c2ccc(F)cc2)cc1 (stereo unspecified) | -19.6% | -18.0% | 14.3
CCc1ccc(NC(=O)c2sc3nc(C)c(Cl)c(C)c3c2N)cc1 | 70.4% | 2.51µM* | 7.8
CCOC(=O)c1cc(-c2ccc(F)cc2)n(CCC(=O)Nc2nc3ccc(OC)cc3s2)c1C | ? | -38.7% | -31.1
Cc1cc(NC(=O)c2oc3c(c2C)-c2[nH]ncc2CC3)ccc1Br | 68.2% | 1.12µM* | -4.5
O=C(Cn1cc(C(=O)c2ccncc2)c(=O)c2cc(F)ccc21)Nc1ccc(Cl)cc1 | -26.0% | -15.7% | -29.1
CN1Cc2cc(C(=O)N3CCC(C4CCNCC4)CC3)ccc2N[C@@H](CC(=O)O)C1=O | 1.1% | -3.1% | 9.6
CC(C)c1ccc(S(=O)(=O)c2cnc(SCC(=O)Nc3cccc(C(F)(F)F)c3)nc2N)cc1 | ? | -39.3% | 76.4*
CCn1c(=O)c2cc(C(=O)N3CCN(c4cccc(OC)c4)CC3)sc2c2ccccc21 | ? | -36.3% | -26.2
OCC(O)CS (stereo unspecified) | 13.2% | -0.2% | -2.7
Cc1cccc(CN2CCN(CC(=O)NCCc3ccc(Cl)cc3)C2=O)c1 | -10.5% | -15.2% | 74.8*
Cc1cccc(NC(=O)CSc2nnc(-c3cccs3)o2)c1 | 89.3% | 25.1µM* | -11.7
Cc1oc(-c2ccc(Cl)cc2)nc1Cn1c(=O)cc(C)c2c(C)nn(-c3ccccc3)c21 | 7.8% | -7.3% | -7.9
CCc1ccccc1NS(=O)(=O)c1ccc2c(c1)CC(=O)N2 | -21.0% | -21.0% | -0.2
COc1ccc(CCn2c3c(c(=O)[nH]c2=O)C(NC(=O)c2ccccc2)(C(F)(F)F)C(=O)N3)cc1OC (stereo unspecified) | -8.8% | -7.8% | 3.3
CS(=O)(=O)c1ccc(C(=O)Nc2ccc(Cl)c(-c3ccccn3)c2)c(Cl)c1 | 16.9% | -4.2% | .
COc1ccccc1N1CCN(C(=O)C2CCCN(S(=O)(=O)c3ccc4c(c3)CCCN4C(C)=O)C2)CC1 (stereo unspecified) | ? | -27.7% | ?
Cc1cccc(Nc2nc(N[C@@H]3CCCC[C@H]3N)ncc2C(N)=O)c1 | ? | -8.9% | .
Cc1cccc(C)c1NC(=O)c1nc(SC(C)C)ncc1Cl | -31.2% | -40.0% | -2.5
O=C(Nc1ccccc1C(F)(F)F)c1ccc(F)c(S(=O)(=O)N2CCc3ccccc3C2)c1 | ? | -24.3% | -23.9
Nc1nc(SCC(=O)Nc2cccc(C(F)(F)F)c2)n[nH]1 | -19.3% | -7.4% | 14.6
Cc1ccc(NS(=O)(=O)c2ccc(-n3cccn3)cc2)c(Br)c1 | ? | -36.4% | 71.7*
O=C(C1CC1)N1CCc2cc(Br)cc(S(=O)(=O)Nc3ccc(F)c(F)c3)c21 | ? | -85.7% | 37.6
CN[C@@H]1CN(c2ccc3c(=O)c(C(=O)O)cn(-c4nccs4)c3n2)C[C@@H]1OC | ? | -34.1%[25.1 µM] | .
O=C(O)CCCCC(CCSCc1ccccc1)SCc1ccccc1 (stereo unspecified) | 35.6% | -21.3% | .
SMILES | HTT promoter inh | HTT-AS promoter | GPR32 ag
COc1ccccc1CNC(=O)CSc1nc(=O)[nH]c2c1CCC2 | -11.1% | -4.3% | 1.7
COc1ccc2[nH]c(S(=O)Cc3ncc(C)c(OC)c3C)nc2n1 (stereo unspecified) | -0.3% | 2.9% | ?
COc1ccc(OC(=O)CSc2nnc(-c3ccc(F)cc3)o2)cc1 | 2.8% | -5.5% | -15.1
Cc1ccc(-n2ncc3c(N4CCN(CCO)CC4)ncnc32)cc1Cl | 21.2% | ? | 65.1*
CCN(CC)C(=S)SSC(=S)N(CC)CC | ? | -6.5% | 92.5*!
COc1ccc(-c2nc(C)c(CCNC(=O)c3ccccc3Br)s2)cc1OC | 8.5% | 7.8% | -13.2
CCCCOCCOc1nc(-c2ccc(C(=O)O)c(F)c2)sc1C | 7.7% | 14.9% | .
CO[C@@]1(NC(=O)C(C(=O)O)c2ccc(O)cc2)C(=O)N2C(C(=O)O)=C(CSc3nnnn3C)CO[C@@H]21 (stereo partly specified) | 15.7% | 7.1% | 63.0*
CCOc1ccccc1NC(=O)CSc1nc2ccccc2nc1Cc1ccc(C)cc1 | -27.2% | -31.3% | 70.5*
CCCSCCCNC(=O)C1CCN(c2nn3cc(-c4ccc(F)cc4)nc3s2)CC1 | -14.3% | 1.1% | 2.4
Cc1ccc(NC(=O)CCc2c(C)nc3cc(-c4ccccc4)nn3c2C)cc1F | 2µM* | -70.9% | 16.9
N=c1n(CCN2CCCCC2)c2ccccc2n1CC(O)COc1ccc(Cl)cc1Cl (stereo unspecified) | ? | -46.3% | 69.6*
O=C(Nc1ccccc1F)c1ccc(Cn2nc(N3CCN(c4ccccc4)CC3)ccc2=O)o1 | ? | -31.1% | 90.1*
Clc1ccc(CNc2ncnc3onc(-c4ccc(Cl)cc4)c23)cc1 | ? | -25.2% | 2.0
COc1ccc(Cl)cc1NS(=O)(=O)c1cc(Br)cc2c1N(C(=O)C1CC1)CC2 | ? | -36.7% | -1.6
Cc1nc2nc(CNC(=O)c3cccc(F)c3)nn2c(C)c1CCC(=O)Nc1ccc(F)cc1 | 10.6% | 4.4% | 16.6
Cc1nc(-c2ccc(S(=O)(=O)NCc3ccc(F)cc3)cc2)co1 | -28.9% | -29.9% | ?
O=C(CCCN1CCN(c2ccc(F)cc2)CC1)NC1c2ccccc2CSc2ccccc21 (stereo unspecified) | ? | -85.9% | 39.2
COc1cccc(N2CCN(C(=O)c3ccc(NC(=O)c4nsc5ccccc45)cc3)CC2)c1 | 14.1µM* | -70.5% | -15.9
Cn1c(=O)c(F)c(Nc2ccc(I)cc2F)c2c(=O)n(C[C@@H](O)CO)cnc21 | ? | -30.0% | .
Cc1cccc(NC(=O)CCCn2c(C)c3cnn(-c4ccccc4)c(=O)c3c2C)c1C | -17.2% | -14.6% | -21.7
COc1cc2nc(Nc3ccc(C)c(C)c3)nc(N)c2cc1OC | -13.8% | -17.8% | 82.9*
NC[C@H]1O[C@H](O[C@H]2[C@@H](O)[C@@H](O[C@H]3O[C@H](CO)[C@@H](O)[C@H](N)[C@@H]3O)[C@H](N)C[C@@H]2N)[C@H](N)C[C@H]1O | 2.7% | 1.7% | .
O=C(Cc1ccc(F)cc1)NCCc1csc2nc(-c3ccccc3F)nn12 | -0.8% | -10.9% | 61.7*
CCOC(=O)c1c(C)oc2nc(C)nc(NCCCN3CCN(c4ccccc4)CC3)c12 | -12.3% | -19.9% | 6.4
CCn1c(CN2CCCCC2)nc2cc(NC(=O)c3ccc([N+](=O)[O-])cc3)ccc21 | ? | -28.4% | 70.5*

Screening results: PubChem BioAssay, National Center for Advancing Translational Sciences (NCATS)
